According to PubChem BioAssay (NCI):
The panel holds about 79,000 compounds, 15% with a hit somewhere; the sample as a whole holds those more often. The source made the active and inactive calls. No stated cut-off is given here; in the data, active means growth inhibition above about 70%; inactive means the rest.

How the values were obtained:
[1] = NCI Yeast Anticancer Drug Screen. Data for the rad52 strain (AID 147);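 further: 0% = growth of vehicle-treated control cultures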; settings: S. cerevisiae rad52 mutant growth inhibition, hits give high values
Outline: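 Inhibition of yeast growth, referenced to vehicle controls, was the measured output for a strain with defective DNA damage repair.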

[2] = NCI Yeast Anticancer Drug Screen. Data for the wt1 strain (AID 149);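 further: 0% = growth of vehicle-treated wt1 cultures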; settings: S. cerevisiae wt1 strain (SPY 50644) growth inhibition, hits give high values
Outline: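 wt1 yeast, compound-treated; % growth inhibition vs vehicle control.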

[3] = NCI Yeast Anticancer Drug Screen. Data for the rad50EPP+ strain (AID 151);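 further: 0% = growth of vehicle-treated control cultures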; settings: S. cerevisiae rad50 mutant strain, hits give high values
Outline: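 Genetically defined yeast (rad50EPP+, DNA damage repair alteration) is grown with compound, and inhibition of growth is expressed relative to vehicle-treated controls.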

[4] = NCI Yeast Anticancer Drug Screen. Data for the mgt1 strain (AID 153); settings: S. cerevisiae mgt1 mutant growth inhibition, hits give high values
Outline: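 In the mgt1 strain, test compounds were added and growth inhibition was determined relative to vehicle-treated controls.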

[5] = NCI Yeast Anticancer Drug Screen. Data for the rad50 strain (AID 155);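 further: 0% = growth of vehicle-only cultures of the same strain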; settings: S. cerevisiae rad50 strain growth inhibition, hits give high values
Outline: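 Genetically altered yeast (DNA repair pathway); compound treatment; growth inhibition vs vehicle ctrl.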

[6] = NCI Yeast Anticancer Drug Screen. Data for the mec2-1 strain (AID 157); settings: S. cerevisiae mec2-1 strain, hits give high values
Outline: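 Each compound was tested on mec2-1 yeast, a strain altered in DNA damage repair or cell cycle control. Growth inhibition is reported relative to vehicle.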

[7] = NCI Yeast Anticancer Drug Screen. Data for the rad14 strain (AID 159);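 further: 0% = growth of vehicle-treated control cultures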; settings: S. cerevisiae rad14 strain growth inhibition, hits give high values
Outline: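 Test compounds were applied to a repair-deficient yeast strain. Its growth was then compared with that of cultures given vehicle alone, and inhibition was expressed relative to those controls.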

[8] = NCI Yeast Anticancer Drug Screen. Data for the sgs1 mgt1 strain (AID 161);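 further: 0% = growth of cultures given vehicle only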; settings: S. cerevisiae sgs1 mgt1 strain, hits give high values
Outline: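 Genetically altered yeast, compound exposure, growth inhibition relative to vehicle.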

[9] = NCI Yeast Anticancer Drug Screen. Data for the CLN2oe strain (AID 163);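 further: 0% = growth of vehicle-only control cultures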; settings: S. cerevisiae CLN2oe strain, hits give high values
Outline: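 First, the altered yeast strain was treated with each compound; second, its growth was measured; finally, inhibition was derived by comparison with vehicle controls.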

[10] = NCI Yeast Anticancer Drug Screen. Data for the cln2 rad14 strain (AID 165);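 further: 0% = growth equal to vehicle treated cultures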; settings: S. cerevisiae cln2 rad14 strain, hits give high values
Outline: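 Test compounds were added to cln2 rad14 yeast cultures; inhibition of growth was then determined by comparison with vehicle treatment.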

[11] = NCI Yeast Anticancer Drug Screen. Data for the bub3 strain (AID 167); settings: S. cerevisiae bub3 mutant strain, hits give high values
Outline: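 Yeast carrying a defined mutation is treated with each compound, and growth is compared with that of vehicle-exposed cells to give inhibition.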

[12] = NCI Yeast Anticancer Drug Screen. Data for the wt2 strain (AID 169);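 further: 0% = growth of vehicle-treated yeast cultures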; settings: S. cerevisiae wt2 strain growth inhibition, hits give high values
Outline: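 The panel's yeast strains carry defined changes in DNA repair or cell cycle genes. Each strain is grown with compound, and growth loss is scored relative to vehicle.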

[13] = NCI Yeast Anticancer Drug Screen. Data for the mlh1 strain (AID 171);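 further: 0% = growth of vehicle-treated control cultures of the same strain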; settings: S. cerevisiae mlh1 strain growth inhibition, hits give high values
Outline: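 Inhibition values reflect reduced yeast growth in the presence of compound, referenced to vehicle controls, using a strain chosen for its alteration in DNA repair or cell cycle control.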

[14] = NCI Yeast Anticancer Drug Screen. Data for the sgs1 strain (AID 173);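 further: 0% = growth of vehicle-only control cultures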; settings: S. cerevisiae sgs1 mutant, hits give high values
Outline: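 Vehicle-treated cultures served as reference for growth inhibition of a yeast strain altered in DNA damage repair or cell cycle control after compound exposure.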

[15] = NCI Yeast Anticancer Drug Screen. Data for the mlh1 rad18 strain (AID 175); settings: S. cerevisiae mlh1 rad18 strain growth inhibition, hits give high values
Outline: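 Inhibition values reflect reduced growth of mutant yeast versus vehicle-treated controls following compound exposure; the mutations affect DNA damage repair.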

[16] = NCI Yeast Anticancer Drug Screen. Data for the rad18 strain (AID 177); settings: S. cerevisiae rad18 mutant growth inhibition, hits give high values
Outline: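 Steps: expose repair-mutant yeast to compound; measure growth; express as inhibition relative to vehicle control.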

[17] = at 5.0 µM (retest, dose inferred, filed as 0.5)
[18] = at 50.0 µM (retest, dose inferred, filed as 5.0)

Measured: growth inhibition

NC(=O)C(=O)NNc1ccccc1
inactive: [1]; at 1.2 µM 4% | [1]; at 3.7 µM 12% | [1]; at 11.0 µM 39% | [2]; at 1.2 µM 3% | [2]; at 3.7 µM 13% | [2]; at 11.0 µM 45% | [2]; at 33.0 µM 57% | [3]; at 1.2 µM 9% | [3]; at 3.7 µM 29% | [3]; at 11.0 µM 60% | [4]; at 1.2 µM 5% | [4]; at 3.7 µM 10% | [4]; at 11.0 µM 28% | [5]; at 1.2 µM 1% | [5]; at 3.7 µM 6% | [5]; [17] 9% | [5]; at 11.0 µM 31% | [5]; [18] 49% | [6]; at 1.2 µM 0% | [6]; at 3.7 µM 6% | [6]; [17] -1% | [6]; at 11.0 µM 48% | [6]; [18] 4% | [7]; at 1.2 µM 1% | [7]; at 3.7 µM 0% | [7]; at 11.0 µM 13% | [7]; at 33.0 µM 66% | [8]; [17] 8% | [9]; at 1.2 µM -3% | [9]; at 3.7 µM 4% | [9]; at 11.0 µM 41% | [9]; at 33.0 µM 67% | [10]; [17] 9% | [10]; [18] 32% | [11]; at 1.2 µM -3% | [11]; at 3.7 µM 6% | [11]; [17] 27% | [11]; at 11.0 µM 64% | [11]; [18] 66% | [12]; at 1.2 µM 3% | [12]; at 3.7 µM 13% | [12]; at 11.0 µM 34% | [12]; at 33.0 µM 60% | [13]; at 1.2 µM 3% | [13]; at 3.7 µM 5% | [13]; at 11.0 µM 31% | [14]; at 1.2 µM 3% | [14]; at 3.7 µM 14% | [14]; at 11.0 µM 59% | [15]; [17] 45% | [16]; at 1.2 µM 6% | [16]; at 3.7 µM 17% | [16]; at 11.0 µM 65%
active: [1]; at 33.0 µM 85% | [1]; at 100.0 µM 98% | [2]; at 100.0 µM 94% | [3]; at 33.0 µM 85% | [3]; at 100.0 µM 96% | [4]; at 33.0 µM 76% | [4]; at 100.0 µM 97% | [5]; at 33.0 µM 75% | [5]; at 50.0 µM 95.5% | [5]; at 100.0 µM 97% | [6]; at 33.0 µM 81% | [6]; at 50.0 µM 83.8% | [6]; at 100.0 µM 97% | [7]; at 100.0 µM 98% | [8]; [18] 78% | [8]; at 50.0 µM 90.5% | [9]; at 100.0 µM 96% | [10]; at 50.0 µM 80.8% | [11]; at 33.0 µM 95% | [11]; at 50.0 µM 92.2% | [11]; at 100.0 µM 97% | [12]; at 100.0 µM 97% | [13]; at 33.0 µM 75% | [13]; at 100.0 µM 98% | [14]; at 33.0 µM 92% | [14]; at 100.0 µM 98% | [15]; [18] 89% | [15]; at 50.0 µM 82.7% | [16]; at 33.0 µM 92% | [16]; at 100.0 µM 97%
